Experimental data as given in PubChem BioAssay.
The source made the active and inactive calls.

What was measured:
[1] = system: Plasmodium falciparum Sir2 (PF13_0152, Sir2A); experiment: pfSir2 binders on small-molecule microarrays, primary screen, biochemical, small-molecule microarray, 635 nm fluorescence (AID 1098); details: small-molecule microarray binding, fluorescence 635 nm; higher = more signal;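 note: score merges spot fluorescence intensity with its signal-to-noise ratio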
[2] = small-molecule microarray binders of probe aDKK1, primary screen, biochemical, biotinylated probe, 635/667 nm fluorescence (AID 1099); details: higher = more signal;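 note: score merges 667nm spot fluorescence with signal to noise across triplicate slides; reference of the scale not given here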
[3] = small-molecule microarray binders of probe aCHRDL2, primary screen, biochemical, biotinylated probe, 635/667 nm fluorescence (AID 1100); details: higher = more signal
[4] = splicing luciferase reporter signal modulators, primary screen, spliceosome inhibition project, cell-based, HEK293, splice +/- reporter (AID 1101); details: luminescence, 24 h, higher = more signal, called active from +8 up or from −8 down;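 note: HEK293 cells carrying a splicing-competent luciferase reporter gene; test concentration not given here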
[5] = target: Fibroblast growth factor 10 (Homo sapiens) (UniProt O15520); experiment: FGF10 binders on small-molecule microarrays, primary screen, biochemical, small-molecule microarray, 635 nm fluorescence (AID 1102); details: FGF10 binding, fluorescence 635 nm, higher = more signal
Chain of Fibroblast growth factor 10 (Homo sapiens) (O15520 whole entry, looked up): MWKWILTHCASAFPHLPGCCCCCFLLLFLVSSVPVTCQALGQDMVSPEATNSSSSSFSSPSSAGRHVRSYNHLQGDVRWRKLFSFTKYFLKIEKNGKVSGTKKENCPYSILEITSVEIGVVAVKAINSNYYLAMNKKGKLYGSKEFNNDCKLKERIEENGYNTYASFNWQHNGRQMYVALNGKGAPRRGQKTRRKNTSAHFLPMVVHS

[6] = system: glycogen synthase kinase-3 (GSK3A per assay name; protocol says GSK3B); experiment: GSK3 binders on small-molecule microarrays, primary screen, biochemical, small-molecule microarray, 635 nm fluorescence, GSK3A (AID 1103); details: small-molecule microarray binding, fluorescence 635 nm; higher = more signal; note: the record names both GSK3A and GSK3B
[7] = target: Epidermal growth factor receptor (Homo sapiens) (UniProt P00533); experiment: EGFR binders on small-molecule microarrays, primary screen, biochemical, small-molecule microarray, 635 nm fluorescence (AID 1104); details: EGFR binding, higher = more signal;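 note: score merges 667 nm emission intensity with spot signal to noise over triplicate slides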
Chain of Epidermal growth factor receptor (Homo sapiens) (P00533 whole entry, looked up): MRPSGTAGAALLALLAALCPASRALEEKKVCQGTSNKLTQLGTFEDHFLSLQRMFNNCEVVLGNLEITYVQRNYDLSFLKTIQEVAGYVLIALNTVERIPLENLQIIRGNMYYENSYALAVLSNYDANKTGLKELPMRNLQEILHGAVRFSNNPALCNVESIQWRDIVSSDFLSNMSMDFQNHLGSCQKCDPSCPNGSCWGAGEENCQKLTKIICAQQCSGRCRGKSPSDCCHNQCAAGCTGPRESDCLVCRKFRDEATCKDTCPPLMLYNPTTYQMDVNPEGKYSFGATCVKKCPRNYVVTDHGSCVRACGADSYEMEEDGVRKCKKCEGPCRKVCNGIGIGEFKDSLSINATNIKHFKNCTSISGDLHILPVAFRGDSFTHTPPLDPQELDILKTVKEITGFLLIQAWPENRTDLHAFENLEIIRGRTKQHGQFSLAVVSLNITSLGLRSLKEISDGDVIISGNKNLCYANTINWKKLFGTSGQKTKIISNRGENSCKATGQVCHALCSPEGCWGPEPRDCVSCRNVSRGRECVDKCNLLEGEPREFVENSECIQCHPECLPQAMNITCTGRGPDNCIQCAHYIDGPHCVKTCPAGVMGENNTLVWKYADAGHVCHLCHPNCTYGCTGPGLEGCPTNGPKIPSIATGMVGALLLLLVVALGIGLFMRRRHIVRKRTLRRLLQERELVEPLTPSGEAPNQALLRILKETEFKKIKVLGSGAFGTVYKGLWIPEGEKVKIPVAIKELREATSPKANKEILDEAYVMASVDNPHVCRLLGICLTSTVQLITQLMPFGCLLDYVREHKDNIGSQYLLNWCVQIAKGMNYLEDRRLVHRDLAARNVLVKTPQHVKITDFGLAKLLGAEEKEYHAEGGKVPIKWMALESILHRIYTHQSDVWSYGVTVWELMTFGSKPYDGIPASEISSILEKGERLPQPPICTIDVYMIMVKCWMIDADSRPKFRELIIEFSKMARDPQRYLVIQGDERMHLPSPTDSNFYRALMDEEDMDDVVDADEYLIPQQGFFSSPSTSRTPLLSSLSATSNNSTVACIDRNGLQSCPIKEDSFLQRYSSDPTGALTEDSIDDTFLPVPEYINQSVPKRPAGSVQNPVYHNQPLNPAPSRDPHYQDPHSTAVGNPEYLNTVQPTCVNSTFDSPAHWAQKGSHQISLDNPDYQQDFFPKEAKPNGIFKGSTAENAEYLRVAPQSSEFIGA

[8] = target: Follistatin-related protein 3 (Homo sapiens) (UniProt O95633); experiment: FSTL3 binders on small-molecule microarrays, primary screen, biochemical, small-molecule microarray, 635 nm fluorescence (AID 1105); details: FSTL3 binding, higher = more signal;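 note: score merges emission near 667 nm and signal to noise per printed spot across three slides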
Chain of Follistatin-related protein 3 (Homo sapiens) (O95633 whole entry, looked up): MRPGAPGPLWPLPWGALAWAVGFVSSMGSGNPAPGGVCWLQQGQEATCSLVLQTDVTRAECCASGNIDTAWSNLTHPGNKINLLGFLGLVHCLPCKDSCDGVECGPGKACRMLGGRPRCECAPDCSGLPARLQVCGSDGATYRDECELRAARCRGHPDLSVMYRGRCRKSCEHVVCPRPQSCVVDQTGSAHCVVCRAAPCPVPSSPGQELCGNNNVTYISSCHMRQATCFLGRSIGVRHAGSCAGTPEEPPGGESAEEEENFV

[9] = target: Dickkopf-related protein 1 (Homo sapiens) (UniProt O94907); experiment: DKK1 binders on small-molecule microarrays, primary screen, biochemical, small-molecule microarray, 635 nm fluorescence scan (AID 1106); details: DKK1 binding, higher = more signal;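 note: score merges emission near 667 nm with signal to noise over three replicate slides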
Chain of Dickkopf-related protein 1 (Homo sapiens) (O94907 whole entry, looked up): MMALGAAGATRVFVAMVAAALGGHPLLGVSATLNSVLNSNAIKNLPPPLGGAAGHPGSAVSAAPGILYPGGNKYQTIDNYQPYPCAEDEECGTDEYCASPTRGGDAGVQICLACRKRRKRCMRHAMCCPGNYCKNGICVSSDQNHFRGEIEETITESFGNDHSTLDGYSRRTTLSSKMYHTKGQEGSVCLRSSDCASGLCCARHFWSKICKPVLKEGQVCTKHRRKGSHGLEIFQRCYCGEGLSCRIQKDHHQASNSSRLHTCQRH

[10] = system: Inhibin beta A chain (activin A); experiment: INHBA (activin A) binders on microarrays, primary screen, biochemical, small-molecule microarray, 635 nm fluorescence scan (AID 1107); details: small-molecule microarray binding, higher = more signal;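 note: mouse activin A protein probed at 4.33 µg/mL on printed slides; score merges bound-protein fluorescence near 667 nm with spot signal-to-noise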

SMILES | composite z-score [1] | composite z-score [2] | composite z-score [3] | z-score [4] | composite z-score [5] | composite z-score [6] | composite z-score [7] | composite z-score [8] | composite z-score [9] | composite z-score [10]
C=C(C(=O)CC[C@H](OC(=O)c1ccccc1-c1ccccc1C(=O)O)c1ccccc1OCCO)C(C)C | 1.01 | -0.175 | -0.459 | -0.456 (inactive) | 0.238 | 0.304 | -0.388 | 0.176 | 0.273 | 1.16
C=CCC(OC(C)=O)[C@@H]1[C@@H](N(Cc2ccc(-c3ccccc3)cc2)C(=O)Cc2ccc(F)cc2)c2cc(OCCCO)ccc2N1C(=O)Cc1ccc2ccccc2c1 (stereo not given in full) | -0.261 | -0.0697 | 0.652 | -0.681 (inactive) | -0.13 | -0.199 | -0.113 | -0.507 | -0.117 | 1.3
CC1(C)C(=O)C(c2ccccc2)=C2CN3C(=O)N(CCc4ccccc4)C(=O)C3(Cc3ccc(C(F)(F)F)cc3)C=C21 (stereo not given) | 0.9 | 1.01 | 1.12 | 0.701 (inactive) | 0.472 | 0.288 | -0.0744 | 0.717 | -1.01 | 0.721
C[C@@]12COC[C@]13C=C(Br)[C@H](C2)[C@@]1(CO1)C3=O | -0.363 | -0.101 | 0.262 | -0.374 (inactive) | -0.732 | -1.02 | -0.886 | -0.449 | -0.614 | 0.701
COc1cc(NN2C(C(O)C3CCCCC3)C=CC3C(=O)N(C)C(=O)C32)cc(OC)c1OC (stereo not given) | 1.04 | 1.05 | 1.1 | 1.1 (inactive) | 0.144 | 1.17 | 0.203 | 1.06 | -1.47 | 0.823
C=CCC(OC(C)=O)[C@@H]1[C@@H](N(Cc2ccc(-c3cccc(C(F)(F)F)c3)o2)C(=O)c2cccc3ccccc23)c2cc(OCCCO)ccc2N1C(=O)Cc1ccc(OC)cc1 (stereo not given in full) | 0.727 | -0.291 | 0.107 | -0.57 (inactive) | 0.0525 | -1.13 | -0.198 | 0.495 | -0.141 | 1.08
O=C1O[C@H](c2ccccc2)[C@H](c2ccccc2)N2[C@H]1[C@@H](C(=O)N1CCCCCCC1)[C@]1(C(=O)Nc3ccc(C#CC4(O)CCCCCC4)cc31)[C@H]2c1ccc(O)cc1 | 1.5 | 2.93 | 1.59 | 0.69 (inactive) | 1.19 | 1.34 | 1.72 | 1.58 | 1.75 | 1.79
CC(=O)NCCCC[C@@H]1NC(=O)[C@H]2C[C@@H](C(=O)NCCCCCNC(=O)CS)[C@@H](c3cccc(OCCO)c3)N2C1=O | 1.52 | -0.136 | 0.441 | -0.293 (inactive) | 0.349 | 0.552 | 0.39 | 0.397 | 0.607 | 0.469
COc1cc(NN2C(C(O)c3ccc(I)cc3)C=CC3C(=O)N(c4ccccc4)C(=O)C32)cc(OC)c1OC (stereo not given) | 0.913 | 0.763 | 1.04 | -0.329 (inactive) | 1.17 | 1.29 | 0.266 | 1.3 | -0.305 | 0.946
CCOC(=O)C1=C[C@@H](c2ccccc2)N(S(=O)(=O)c2ccc(C)cc2)[C@H]1c1ccccc1 | 0.394 | 0.0612 | 0.753 | -0.924 (inactive) | -0.0005 | -0.193 | 0.0794 | -0.0021 | -0.399 | 1.46
C=CCNC(=O)[C@@H]1[C@H]2C(=O)O[C@H](c3ccccc3)[C@H](c3ccccc3)N2[C@H](c2ccc(O)cc2)[C@@]12C(=O)Nc1ccc(C#CCC(C(=O)OC)C(=O)OC)cc12 | 0.445 | 0.0989 | 0.181 | 0.246 (inactive) | 0.242 | 0.958 | -0.0617 | 0.544 | 0.317 | 0.595
C=CCOC(=O)[C@H]1[C@@H]2C(=O)O[C@@H](c3ccccc3)[C@@H](c3ccccc3)N2[C@@H](c2ccc(OCCOC(=O)[C@H]3C[C@H]4C(=O)N[C@@H](CCCCNC(C)=O)C(=O)N4[C@H]3c3cccc(OCCO)c3)cc2)[C@]12C(=O)Nc1ccc(I)cc12 | 1.14 | -0.886 | -0.887 | -1.5 (inactive) | 1.49 | 0.677 | 0.463 | 1.43 | 0.719 | 0.0677
COc1ccc([Si](C)(C)[C@@H]2[C@@H](CC(=O)N3Cc4ccccc4C[C@H]3CO)O[C@]3(C(=O)N(c4ccccc4)c4ccccc43)[C@H]2C)cc1 | 2.04 | 0.713 | 0.449 | -0.0709 (inactive) | 1.09 | 1.26 | 0.799 | 1.37 | 1.1 | 0.816
CCCCC(=C=CC[C@H](O)c1ccc(OCCO)cc1)C[C@H](O)COCc1ccccc1 | 1.07 | -0.221 | -0.0323 | -0.639 (inactive) | 0.793 | -0.171 | -0.304 | -0.603 | -0.259 | 1.12
CN1C(=O)C2C=CC(C(O)c3ccc(F)cc3)N(NC(=O)OC(C)(C)C)C2C1=O (stereo not given) | 0.578 | -0.066 | 0.535 | 1.15 (inactive) | 0.45 | 0.336 | -0.196 | 0.15 | -0.767 | 0.471
COCCCNC(=O)[C@@]1(c2ccc([N+](=O)[O-])cc2)CC(=O)N(CC23CC4CC(CC(C4)C2)C3)[C@@H]1c1ccc(CO)cc1I | 1.02 | 0.541 | 0.847 | 3.68 (inactive) | -0.0432 | -0.115 | -0.392 | -0.36 | -0.15 | 0.126

SMILES | composite z-score [1] | composite z-score [2] | composite z-score [3] | z-score [4] | composite z-score [5] | composite z-score [6] | composite z-score [7] | composite z-score [8] | composite z-score [9] | composite z-score [10]
COc1cc2c(cc1OC)CN(C(=O)[C@@H]1[C@H]3C(=O)O[C@H](c4ccccc4)[C@H](c4ccccc4)N3[C@H](c3ccc(O)cc3)[C@@]13C(=O)Nc1ccc(C#CCCO)cc13)CC2 | 0.552 | -0.0984 | 0.562 | -0.117 (inactive) | 1.19 | 0.422 | -0.0629 | 0.547 | 0.755 | 0.924
[N-]=[N+]=Nc1ccccc1C[C@]1(C(=O)O)N=C(c2ccc(OCCCO)cc2)O[C@H]1c1ccccc1 | 1.71 | 0.336 | 0.724 | -0.918 (inactive) | 0.143 | 0.0096 | -0.839 | 0.195 | -0.689 | 0.86
COCCOC(=O)N1C(=O)[C@@]2(c3ccccc31)[C@H](c1ccccc1OCCO)N1[C@H](c3ccccc3)[C@H](c3ccccc3)OC(=O)[C@H]1[C@@H]2C(=O)N1CCCCCCC1 | 1.91 | 3.18 | 1.76 | -1.46 (inactive) | 1.37 | 1.37 | 1.91 | 1.68 | 2.31 | 2.02
O=C(CS)NCCCCCCNC(=O)[C@@H]1C[C@@H]2C(=O)NCC(=O)N2[C@@H]1c1ccc(O)cc1 | 1.57 | -0.11 | 0.592 | -1.65 (inactive) | -0.297 | -0.135 | -0.395 | -0.586 | -0.262 | -0.716
COC(=O)[C@@]1(Cc2ccccc2CN=[N+]=[N-])N=C(c2ccc(OCCCO)cc2)O[C@H]1c1ccccc1CN=[N+]=[N-] | 1.32 | -0.0486 | 1.02 | -1.34 (inactive) | -0.304 | -0.568 | -1.48 | -0.774 | -1.02 | -0.0879
CCN(CC)c1ccc(N2CC=CC34O[C@@H]5C=CCCOC(=O)C5[C@H]3C(=O)N(CCO)[C@@H]4C2=O)cc1 (stereo not given in full) | -0.0437 | -0.289 | 0.269 | -0.688 (inactive) | -0.504 | -0.908 | -0.869 | -1.45 | -0.351 | -0.589
COCCCNC(=O)[C@@H]1c2ccccc2C(=O)N(C2Cc3ccccc3C2)[C@H]1c1ccc(CO)cc1 | 0.122 | 0.299 | 0.186 | 0.0141 (inactive) | 0.639 | 1.04 | 0.172 | 0.121 | 0.447 | 0.952
CN(C)C(=O)[C@@]1(Cc2ccccc2)COC(c2ccc(OCCCO)cc2)=N1 | 0.429 | -0.246 | -0.0283 | -0.781 (inactive) | -0.304 | 0.792 | 0.197 | -0.718 | -0.59 | -0.512
C=CCC(OC(C)=O)[C@@H]1[C@@H](N(Cc2ccc(-c3cccc(C(F)(F)F)c3)o2)C(=O)c2ccc(C)cc2)c2cc(OCCCO)ccc2N1C(=O)Cc1ccc(OC)cc1 (stereo not given in full) | 1.1 | -0.145 | -0.0583 | -0.0858 (inactive) | -0.0938 | -0.808 | -0.0424 | 0.345 | 0.0682 | 0.975
COC(=O)[C@@]1(Cc2ccc(OC)cc2)[C@H]2c3cc(C(=O)N4CCCC4)n(Cc4ccc(S(C)(=O)=O)cc4)c3C[C@H]2CN1C(=O)c1ccccc1 | 0.645 | 0.807 | 1.29 | 0.699 (inactive) | 0.508 | 0.401 | 0.348 | -0.0139 | -0.802 | 0.881
COCCOC(=O)N1C(=O)[C@@]2(c3cc(C#CCNC(N)=O)ccc31)[C@H](c1ccc(O)cc1)N1[C@H](c3ccccc3)[C@H](c3ccccc3)OC(=O)[C@H]1[C@@H]2C(N)=O | -0.583 | -0.224 | 0.444 | 0.00136 (inactive) | -1.62 | -1.32 | -1.9 | -2.16 | -1.86 | -1.08
COc1ccc([Si](C)(C)[C@H]2[C@H](CC(=O)N3Cc4ccccc4C[C@H]3CO)O[C@@]3(C(=O)N(Cc4ccc(N5C(=O)c6cccc7cccc5c67)cc4)c4ccccc43)[C@@H]2C)cc1 | 0.959 | -0.247 | -0.0288 | -0.91 (inactive) | 0.884 | 1.28 | 0.868 | 1.31 | 0.879 | 0.473
CC(C)C[C@@H]1NC(=O)CNC(=O)[C@@]23C(=O)N[C@@H](Cc4ccccc4)C2[C@H](C)[C@@]2(C)O[C@H]2C3/C=C/C/C=C\CNC1=O (stereo not given in full) | 0.15 | -0.212 | -0.445 | 0.426 (inactive) | 0.569 | 1.15 | 0.366 | 1.04 | 0.568 | 1.25
[N-]=[N+]=NCc1ccccc1C[C@@]1(C(=O)N2CCCCC2)N=C(c2ccc(OCCCO)cc2)O[C@@H]1c1ccccc1CN=[N+]=[N-] | 0.649 | 0.453 | 1.07 | -0.4 (inactive) | 0.375 | 0.962 | -0.0197 | -0.0105 | 0.287 | 0.964
C=CC[C@H](OC(=O)Nc1ccc(SC)cc1)c1ccc(OCCO)cc1 | 0.392 | -0.164 | 0.799 | -1.69 (inactive) | -0.163 | -0.989 | -0.634 | -0.0191 | -0.472 | 0.138
[N-]=[N+]=NCc1ccccc1[C@@H]1OC(c2ccc(OCCCO)cc2)=N[C@]1(Cc1ccccc1N=[N+]=[N-])C(=O)NCCN1CCOCC1 | 1.54 | 0.251 | 0.851 | -0.312 (inactive) | 1.51 | 1.34 | 0.218 | 1.23 | 0.331 | 0.533
